Among all 6,900 compounds or so, fewer than 10 were called active. Calls follow the shape of the dose curve; as a rule, active = well fitted curve in the direction sought with a large enough effect; inconclusive = small, poorly fitted or top-dose-only effect, or another doubt; inactive = no such curve, though single readings can be large or run the other way. Only a sample is shown.
target: Metallo-beta-lactamase type 2 (Klebsiella pneumoniae) (UniProt C7C422); assay: qHTS to identify inhibitors of the New Delhi Metallo-beta-lactamase (NDM): primary screen against the NCATS Gemini Collection; details: NDM-1 enzyme, meropenem hydrolysis, absorbance 300 nm; series mostly up to 38.4 µM; activity % (negative = inhibition): at the top concentration; also: % of control where 0% means no effect
Text: Assay Submitter (PI): James Inglese Ph.D., Patricia Dranchak Ph.D., Mahesh Aitha Ph.D. Assay Development and Screening Technology Laboratory (ADST) National Center for Advancing Translational Sciences (NCATS), Rockville, MD National Institute of Health (NIH), Bethesda, Maryland The metallo-beta-lactamases (MBL) are a main antibiotic resistance mechanism evolved by bacteria. There is an urgent clinical need for MBL inhibitors to mitigate this growing threat. To support a machine-based learning study, qHTS has been used to experimentally test inhibitors identified by prediction tools.
PROTOCOL TABLE (as described by Inglese et al., 2007) SEQUENCE No. (e.g., 1, 2, 3, etc.); […] (e.g., enzyme, Incubation, Reagent, etc.); VALUE; DESCRIPTION 1; NDM-1; 4 uL of 3 nM enzyme [2 nM final] in 50 mM HEPES (pH 7.0), 1 uM […], 0.01% Tween20; Use BioRaptr to dispense into Aurora black, clear bottom low base 1536-well plates 2; Compounds; 23 nL; Use Pin Tool (Wako) to transfer DMSO control and library compounds in DMSO 3; Incubate; >30 min 4; Reagent; 2 uL of 150 uM meropenem [50 uM final] 5; Incubate; 30 min. 6; Detector; Absorbance at 300 nm (bandwidth = 5 nm, 25 flashes/well) on Tecan Infinity NOTES (numbers refer to sequence above) 1; Column 1 of each plate received assay buffer without enzyme and columns 2-48 received enzyme for a final assay concentration of 2 nM. 2; Control plate contained DMSO in columns 1, 2, 3, and 4. 3; Compound interaction with enzyme. 4; Meropenem substrate was prepared in the same assay buffer as step 1 for a final assay concentration of 50 uM and added to all wells across the assay plates. 5; Substrate interaction with enzyme, plateau phase of kinetics. 6; Default reader settings were applied for absorbance read at 300 nm, bandwidth = 5 nm, 25 flashes/well. References: Inglese J, Shamu CE, Guy RK. 2007. Reporting data from high-throughput screening of small-molecule libraries. Nat Chem Biol. doi:10.1038/nchembio0807-438 Yasgar A, Shinn P, Jadhav A, Auld D, Michael S, Zheng W, Austin CP, Inglese J, Simeonov A. 2008. Compound Management for Quantitative High-Throughput Screening. J Lab Autom 13:79 - 89. doi:10.1016/j.jala.2007.12.004

Chain of Metallo-beta-lactamase type 2 (Klebsiella pneumoniae) (C7C422 whole entry, looked up): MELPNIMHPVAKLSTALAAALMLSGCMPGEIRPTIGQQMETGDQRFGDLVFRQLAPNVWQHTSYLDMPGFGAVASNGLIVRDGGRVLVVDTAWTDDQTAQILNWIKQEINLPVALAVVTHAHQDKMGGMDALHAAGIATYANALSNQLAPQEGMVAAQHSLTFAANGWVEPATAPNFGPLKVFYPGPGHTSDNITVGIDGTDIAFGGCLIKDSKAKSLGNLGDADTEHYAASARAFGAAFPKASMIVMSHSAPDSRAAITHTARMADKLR

Activity % (negative = inhibition), inactive:
CN1C(=O)[C@H]2CN(Cc3cn[nH]c3-c3cccs3)C[C@H]2C1=O 1.58%, CCOCCn1c(=O)[nH]c2cc(C(=O)NCCn3cnnc3)ccc21 3.21%, Cn1cnnc1-c1nn(C)c2c1CNCC2 3.66%, COc1ccc(-c2nc(N3CCOCC3)cc3c2CN(Cc2ccccc2)C3=O)cn1 2.36% [at 57.5 µM], O=C(c1ccc(Cl)cc1)N1CCN(Cc2ccccc2-c2cccnc2)CC1 11.2%, CCOCCn1nc(C)cc1C(=O)N[C@H]1[C@H]2CCO[C@H]2[C@@H]1N(C)C -0.113%, CCn1c(CO)nnc1C1CC(NC(=O)c2[nH]c3ccc(OC)cc3c2C)C1 (centres undefined) 13.2%, O=C(NCCCc1ccccc1F)[C@@]12CNC[C@@H]1CN(Cc1ccccc1)C2 2.98%, CCCNc1ccc2nncn2n1 -0.753%, COc1cc(OC)cc(-c2onc(C)c2C(=O)NCc2ccccc2C)c1 0.744%, CS(=O)(=O)NC[C@H]1Cn2ccnc2CO1 -0.563% [at 77.1 µM], Cc1noc(C)c1[S+](=O)([O-])N1CCc2nc(-c3ccccc3)nc(-c3ccc(Cl)cc3)c2C1 6.08%, Cc1ccc2nc(C(NC(=O)C3CCN(CC(N)=O)CC3)C(C)C)[nH]c2c1 (centres undefined) -0.481%, COc1cc2c(cc1NS(C)(=O)=O)C(c1cccc3c1OCO3)CC(=O)N2 (centres undefined) 0.737%, Cn1cc(-c2ccc3c(n2)CN(Cc2ccc(F)cc2)C(=O)CO3)cn1 8.04% [at 57.5 µM], Cc1nn(-c2ccccc2)c(C)c1Cc1nc(C(C)C)no1 10.3%, Cn1cncc1C(=O)N1CCC2(CC1)CNC(C(=O)O)C2 (centres undefined) 43.9%, COc1cccc(N2CCN(C(=O)c3noc(-c4ccc(C)cc4)n3)CC2)c1 4.04%, CCc1c(C)nn(CCNC(=O)c2cc(S(N)(=O)=O)ccc2F)c1C -0.662%, COc1cc(F)ccc1-c1nc(-c2c(C)noc2C)cc2cc(C)oc12 27.1% [at 57.5 µM], COCCCN(CCC(=O)NCc1ccc2c(c1)OCO2)C(=O)c1cc(C)oc1C -9.84%, Cc1cnc(CCNS(=O)(=O)c2cccc(F)c2)n1C(C)C 0.39%, Cc1cccnc1NCCNC(=O)c1ccc(S(N)(=O)=O)cc1 13%, CCCN1CCC2(CCN([S+](=O)([O-])c3cccs3)CC2)Oc2ccccc21 -2.6%, Cc1ccc(C(=O)N2CCCC2C(=O)N2CCCC2c2nc3ccncc3[nH]2)cc1 (centres undefined) 0.286%, O=C(c1ccoc1)N1CCN(c2cc(C3CC3)ncn2)CC(O)C1 (centres undefined) 18.2%, Cc1n[nH]c(C)c1CNC(=O)C1CCN(c2cn[nH]c(=O)c2)C1 (centres undefined) 10.8%, COCCC1(NC(=O)C2CC2)CCN(C(=O)c2ccccn2)CC1 5.91%, O=C1CC2(CCN(C(=O)c3ccccn3)C2)Nc2ccccc2N1 (centres undefined) -2.18%, O=C1Cc2c(-c3ccccc3OCc3ccccc3)n[nH]c2CN1Cc1ccccn1 9.35% [at 57.5 µM], CCCc1ccc2oc(C(=O)N(C)CCC3CCCCO3)c(C)c2c1 (centres undefined) 4.21%, O=C1NCCCc2[nH]c(-c3cnn(-c4ccc(F)cc4)c3)nc21 23%, CCc1nc2c(c(-c3ccc(Cl)cc3)n1)CN(Cc1ccccn1)CC2 102%, CCN1CCC(CC(=O)N2CCC(C3CCN(C(=O)NC)CC3)C2)CC1 (centres undefined) 26.7%, CN(C)S(=O)(=O)N1CCc2nn(C)c(=O)n2CC1 10.1%, CC(=O)c1ccc(NC(=O)N[C@H]2CCN3C(=O)[C@@H](Cc4ccccc4)NC(=O)[C@H]23)cc1 13.7% [at 57.5 µM], CCn1ccc(C(=O)N2CC(c3nc(CCOCC4CC4)no3)C2)n1 -0.382%, NC(=O)[C@@H](Cc1ccccc1)NC(=O)[C@@H]1C[C@@H](NS(=O)(=O)c2cccs2)CCN1C(=O)CSCC(=O)O 0.756%, COc1cccc(CCC(=O)N2CCC(OCC3CC3)C2)c1 (centres undefined) 22%, CN1C(=O)CC[C@]2(C(=O)NCc3ccco3)CCCC[C@@H]12 73.1%, Cc1cn2nnc(C(=O)N3CCC(C(=O)Nc4cccc(F)c4)CC3)c2c(=O)[nH]1 -2.5%, COc1ccc(CN(C)C2CCCN(CCc3ccccc3)C2)c(OC)c1OC (centres undefined) -2.17%, CC(=O)N1CCC(OCCOc2ccccc2)CC1 -7.31%, CCOc1c(CN(C)C(=O)Cn2cccc(OC)c2=O)cccc1OC 1.77%, Oc1ccccc1CN1CC(CNc2cccnc2)C2(C1)CN(c1ccccc1)C2 (centres undefined) 28.9% [at 57.5 µM], O=C(CC1CCCC1)N1C[C@@H](CO)[C@@H]2Oc3ccc(Cl)cc3[C@@H]21 7.23%, COC1CCOC2(CCN(C(=O)Cc3ccccc3)CC2)C1 (centres undefined) -13.9%, CCc1ccc(S(=O)(=O)N2c3ccccc3CC2c2nnc(C3CCOCC3)o2)cc1 (centres undefined) 0.344%, CC(C)(C)OC(=O)N1CC(NCc2cccc(F)c2F)C1 40% [at 57.5 µM], C1=C(c2nc(-c3ccncc3)cc3c2ccn3Cc2cccnc2)CCOC1 17.9% [at 57.5 µM], COC(=O)N1CCCCC1C(=O)N1CCC2(CC1)c1nc[nH]c1CCN2C (centres undefined) -2.82%, O=C(N1CCCCCC1CN1CCOCC1)C1(c2ccccc2)CC1 (centres undefined) 12.4%, CCC1CN(C(=O)c2ccc(NCc3cnn(CC)c3)nc2)CCN1C(C)C (centres undefined) 1.35%, N#CC1CCN(C(=O)C2CCN(C(=O)c3ccc(-c4cncnc4)cc3)CC2)CC1 -3.71%, CC(C)C(=O)N1CCC(NCCOc2ccccc2Cl)CC1 12.6%, CC(C)N(Cc1nccn1C)C(=O)CC(c1ccccc1)c1ccccc1F (centres undefined) 23%, CCc1ccccc1NC(=O)N1C[C@@H](F)C[C@H]1C(=O)N1CCc2ccccc2C1 0.167%, COCCOCc1nc(C2CCCN2C(=O)Nc2ccc(F)cc2F)no1 (centres undefined) -10%, COc1ccc(NC(=O)[C@@H]2C[C@H](c3ccc(F)cc3)N(Cc3ccccc3Cl)C2)cn1 6.46% [at 57.5 µM], CN(C)C(=O)N1CCC2(CC1)CC(c1cccc(C(F)(F)F)c1)=NO2 -0.151%, COC1CCOC2(CCN(C(=O)CCc3nc4ccccc4s3)CC2)C1 (centres undefined) 18.8%, Cc1cc(C)n(C2CCN(c3nccc(-c4ccccn4)n3)C2)n1 (centres undefined) 25.4%, CN(C)Cc1nnc(C2CC(NC(=O)Cc3c[nH]c(=O)n(C)c3=O)C2)n1C (centres undefined) -2.57%, O=C(C1CCCN1C(=O)Cc1ccc(F)cc1)N1CCC(N2CCOCC2=O)CC1 (centres undefined) 12.7%, O=C1CCC(C(=O)N2CCSCC2)CN1CCc1cccc(F)c1 (centres undefined) 6.53%, CCN(Cc1ccncc1)C(=O)c1coc(COc2cccc(C(F)(F)F)c2)n1 0.141%, CCOC(=O)[C@H]1C[C@]2(CCCCNC2=O)N(C(=O)c2cccc(OC)c2)[C@H]1c1ccco1 -4.71%, Cc1cn2nc(C(=O)N3CCC(C(=O)NCc4ccccn4)CC3)cc2c(=O)[nH]1 18.9%, Cn1cc(CN2C[C@H](C(=O)Nc3nccs3)C[C@@H]2c2cccc(C(F)(F)F)c2)cn1 4.37% [at 57.5 µM], COc1ccc(C(=O)N2CCC[C@H]2c2nc(-c3ccccc3)no2)cc1 5.95%, COc1ccc(NC(=O)c2nc3sccn3c2-c2cccc(OC)c2)cc1 27.7%, C[C@@H]1CN(C(=O)CN2CCN(c3ncccn3)CC2)C[C@@]1(O)C1CCC1 14.1%, Cc1nc(C)c(C(=O)N2CCC(Cc3nc(C4CC4)n[nH]3)CC2)s1 18.2%, Cn1cc(CN2CCN(c3ccc(C#N)cn3)CC2)c(-c2ccccc2)n1 12.2%, CCc1cc(=O)n(CC(=O)N2CCN(c3ccccc3OC)CC2)c(-c2ccccc2)n1 -0.786%, COCCN1C[C@@H]2[C@H](c3ccccc31)[C@@H](CO)[C@@H](c1ccccc1)N2C(=O)COC(C)=O 4.01%, Cc1ccc(CNC(=O)N(C)CC2CCOCC2)cc1 -0.782%, COCC(=O)N1CCC(C2CCN(C(=O)c3ccncc3)CC2)C1 (centres undefined) -0.46%, COc1cccc(CCC(=O)N2CCC3(CC2)N=C(c2ccccc2)NO3)c1 16.3%, CCN1c2cc(C(=O)NCc3cccc(OC)c3)ccc2C(=O)N2CCCCCC21 (centres undefined) -1.41%, c1coc(-c2nnc([C@H]3CCN(Cc4c[nH]c5ccccc45)C3)o2)c1 37.1% [at 57.5 µM], C[C@@H]1CN(C2(C(=O)NCc3n[nH]c4c3CCC4)Cc3ccccc3C2)C[C@H](C)O1 0.0426%, CCOC(=O)C1c2c(OC)ccc3c2C(=CC(C)(C)CO3)CN1C(=O)C1CC1 (centres undefined) 2.76%, Cc1cccc(-c2nc3ccc(C(=O)NC4CCCCCC4)cc3o2)n1 29% [at 57.5 µM], O=C1CCN(C(=O)[C@@H]2CCCN2C(=O)Nc2ccccc2)CCCCCCN1 -1.52%, CCc1ccc(NC(=O)Cn2nc3n(c2=O)CCCC3)cc1 -0.266%, COCC1CN(C)CC12CCN(Cc1sccc1C)CC2 (centres undefined) -2.49%, Fc1ccccc1-c1noc(NCCc2ccc(Cl)cc2)n1 14.8%, Nc1nc(CCC(=O)N[C@@H]2[C@@H](Cc3ccccc3)[C@H]3OCC[C@@H]23)cs1 -5.81%, O=C([C@H]1C[C@H](Oc2cccnc2)CN1C(=O)c1ccc2ccccc2n1)N1CCOCC1 27%, O=S(=O)(c1cnc[nH]1)N1CCC(c2nc(CCOCC3CC3)no2)C1 (centres undefined) -2.63%, CCc1ccc(CN2CCN(c3ccc(C(N)=O)cn3)CC2)nc1 17.8%, COCC(=O)N(C1CCOCC1)C1CCN(C(=O)c2cccnc2C)CC1 10.8%, CC(C)CCN1CCC(N2CCN(C(=O)c3ccc(Br)o3)CC2)C1=O (centres undefined) 57%, Cc1cc(C(=O)NC2CCCC2)c2c(C3CCNC3)noc2n1 (centres undefined) 1.69%, CCS(=O)(=O)N1CCC2(CCC2OC)CC1 (centres undefined) 27.6%, Cc1cnc(CC2CCN(S(=O)(=O)c3ccc4c(c3)CCC4)CC2)n1CC1CC1 12.7%, CC1CCCCN1Cc1nnc2cc(-c3nc(-c4ccccc4)no3)ccn12 (centres undefined) 11.3%, COc1ccc(CN2CCc3nc(N4CCN(C)CC4)[nH]c(=O)c3CC2)c(OC)c1OC 2.04%, Cn1nc2n(c1=O)CCN(C1CCSCC1)CC2 2.04%, COc1ccccc1CC(=O)Nc1cccn2nc(C(C)C)nc12 4.57%, O=C(C1CCCN([S+](=O)([O-])c2cccc(C(F)(F)F)c2)C1)N1CCC(c2nc3ncccc3[nH]2)C1 (centres undefined) 3.41%, O=C(COc1cccc(-c2nnc3n2CCCC3)c1)NCc1ccccc1 -4.92%, CCNC(=O)c1c(C)oc2c1CN(Cc1ccc(Br)o1)CC2 6.18%

From PubChem BioAssay AID1794845 (National Center for Advancing Translational Sciences (NCATS), 2023)
